Inconclusive results are not listed. Where a call stands in place of a potency, no number is given. Active and inactive are the calls of the source. Calls come from the whole dose curve.
test: p53 small molecule agonists, cell-based qHTS assay with human liver microsomes: qHTS cell viability counter screen (AID 1963579); settings: p53RE-bla HCT-116 viability, ATP luminescence, 16 h, HLM; series mostly up to 66 µM; note: nearly all actives have a fitted effect of over 45% in size
From the text: National Center for Advancing Translational Sciences [NCATS]
Division of Preclinical Innovation [DPI]
U.S. Environmental Protection Agency [EPA]
National Institutes of Environmental Health Sciences [NIEHS]
National Toxicology Program [NTP]
U.S. Food and Drug Administration [FDA]
p53, a tumor suppressor protein, is activated following cellular insult, including DNA damage and other cellular stresses. The activation of p53 regulates cell fate by inducing DNA repair, cell cycle arrest, apoptosis, or cellular senescence. The activation of p53, therefore, is a good indicator of DNA damage and other cellular stresses. […] The activation of the reporter gene under culture conditions can be detected by fluorescence intensity. This cell line was used to screen the Tox21 10K compound library in the condition of presence of human liver microsomes and to identify agonists that activate the p53 signaling pathway after in vitro metabolic activation (Ooka et al., Archive of Toxicology 96:1975-1987, 2022).
Tox21 Assay Protocol Summary:
The p53RE-bla cells were dispensed at 4,000cells/3ul/well in 1536-well black-clear bottom plates. After the assay plates were incubated at 37 C, 5% CO2 incubator for 5 hours, 23 nL of compounds dissolved in DMSO, positive controls or DMSO only was transferred to the assay plate. Following compound addition, 3 uL of human liver microsomes (XenoTech, Kansas City, KS) at final concentration of 0.5 mg/mL and 1uL of B-Nicotinamide adenine dinucleotide 2'-phosphate (NADPH) at final concentration of 0.5 mg/mL were transferred to the assay plate. The plates were incubated at 37 C for 16 hours. 1 uL of LiveBLAzer detection mixture was added to each well and the plates were incubated at room temperature in the dark for 2 h. Fluorescence intensity at 460 and 530 nm emission and 405 nm excitation were measured by an Envision plate reader. For cell viability readout that measures cytotoxicity, 4 ul/well of CellTiter-Glo reagent was added into the assay plates using a Flying Reagent Dispenser. After 30 min incubation at room temperature, the luminescence intensity in the plates was measured using a ViewLux plate reader.
Potency is the fitted concentration of half-maximal effect.

Row | SMILES | Potency
1 | CC(=O)c1cc(C(C)(C)C)cc2c1CCC2(C)C | inactive
2 | CC1(c2ccc(Oc3ccccc3)cc2)OC(=O)N(Nc2ccccc2)C1=O (stereo not given) | inactive
3 | CC(C)(C)N(NC(=O)c1ccc(Cl)cc1)C(=O)c1ccccc1 | inactive
4 | CC[C@H](O)C(C[C@H](C)N(C)C)(c1ccccc1)c1ccccc1 | inactive
5 | CC(O)(CS(=O)(=O)c1ccc(F)cc1)C(=O)Nc1ccc(C#N)c(C(F)(F)F)c1 (stereo not given) | inactive
6 | Clc1cccc2ccccc12 | inactive
7 | COc1ccc(-c2ccccc2)cc1NNC(=O)OC(C)C | inactive
8 | CC1C(=O)C[C@]2(C(C)C)C[C@H]12 (stereo not given in full) | inactive
9 | C/C(=C\c1ccccc1)[N+](=O)[O-] | inactive
10 | O=C(Nc1ccccc1)c1ccccc1I | inactive
11 | c1ccc2nc(N3CCNCC3)ccc2c1 | inactive
12 | CCN(CC)C(=S)[S-].CCN(CC)C(=S)[S-].[Zn+2] | 3.21 µM (active)
13 | Cc1ccc(C)c2ccccc12 | inactive
14 | Cc1ccc([N+](=O)[O-])[c]2c1[O][Hg]2 | 15.8 µM (active)
15 | CN1COCN(Cc2cnc(Cl)s2)/C1=N\[N+](=O)[O-] | inactive
16 | NC1=NC(=O)C(c2ccccc2)O1 (stereo not given) | inactive
17 | CC(c1ccccc1)(c1ccc(O)cc1)c1ccc(O)cc1 | 45.8 µM (active)
18 | Cc1ccccc1 | inactive
19 | O=C(NC(=O)c1c(F)cccc1F)Nc1ccc(Oc2ccc(C(F)(F)F)cc2Cl)cc1F | inactive
20 | CC(C)=CC1C(C(=O)OC(C#N)c2cccc(Oc3ccccc3)c2)C1(C)C (stereo not given) | inactive

Row | SMILES | Potency
21 | CC[C@]1(O)CC[C@H]2[C@@H]3CCC4=CCCC[C@@H]4[C@H]3CC[C@@]21C | inactive
22 | CC(=O)CCc1ccc2c(c1)OCO2 | inactive
23 | CCCCc1c(C)nc(NCC)nc1OS(=O)(=O)N(C)C | inactive
24 | Nc1c(Cl)c(F)nc(OCC(=O)O)c1Cl | inactive
25 | CC(Cc1ccc(C(C)(C)C)cc1)CN1C[C@@H](C)O[C@@H](C)C1 (stereo not given in full) | inactive
26 | COC1=CC(=O)O[C@@H](CCc2ccccc2)C1 | inactive
27 | O=[N+]([O-])c1ccccc1CCl | inactive
28 | CC(=O)Nc1cc([As](=O)(O)O)ccc1O | inactive
29 | COC(=O)C1(O)c2ccccc2-c2ccccc21 | inactive
30 | Nc1cc2c3c(c1)C(c1ccccc1)=N[C@@H](NC(=O)c1cccnc1)C(=O)N3CC2 | inactive
31 | COP(=O)(OC)O/C(=C\Cl)c1cc(Cl)c(Cl)cc1Cl | inactive
32 | CC(C)[N+](=O)[O-] | inactive
33 | CN1C[C@H](CNC(=O)OCc2ccccc2)C[C@@H]2c3cccc4c3c(cn4C)C[C@H]21 | inactive
34 | COC(=O)N(C(=O)N1COC2(C(=O)OC)Cc3cc(Cl)ccc3C2=N1)c1ccc(OC(F)(F)F)cc1 (stereo not given) | inactive
35 | CC(Cc1ccc2c(c1)OCO2)NO (stereo not given) | inactive
36 | CCN(CC)C(=O)Cl | inactive
37 | Cc1cc(C)c(C2=C(OC(=O)CC(C)(C)C)C3(CCCC3)OC2=O)c(C)c1 | inactive
38 | COC(=O)COc1ccc(Cl)cc1Cl | inactive
39 | N#Cc1c2ccccc2cc2ccccc12 | inactive
40 | c1ccc2c(c1)[nH]c1cnccc12 | inactive

— PubChem BioAssay (Tox21)
